This passage reports growth results from PubChem BioAssay (NCI).

Each structure is given as a SMILES string. Compounds without any hit were thinned out: in the full panel of roughly 83,000, 20% have a hit.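 48-hour exposure, single concentration, 96-well plates; percent growth endpoint where 0 means no net growth. Active: below 10.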 Calls of active or inactive are those of the source.

The experiment relates to NCI-H460 lung. In words: NCI-60 one-dose screen, 48 h (100 = growth as untreated, 0 = no growth, -100 = all killed). As to conditions: 10 µM.
In the case of `O=C1Cc2cc(CCN3CCN(c4nsc5ccccc45)CC3)c(Cl)cc2N1`, the growth was 103% (inactive).
Next, `Nc1ccccc1NC(=O)c1ccc(CCCC(=O)Nc2ccc(C3CC3N)cc2)cc1` (stereo not given): 40.4% (inactive); `CC(C)Cc1ccc([C@H](C)C(=O)O)cc1`: 106% (inactive); `COc1cc2c3c(n(C4CCN(C)CC4)c(=O)c2cc1OC)-c1cc2c(cc1C3=O)OCO2`: 19.8% (inactive).
Next, `CN(C)c1nc(N)c2nccnc2n1`: 108% (inactive); `COc1ccc(CCN2CCC(Nc3nc4ccccc4n3Cc3ccc(F)cc3)CC2)cc1`: 1.57% (active); `CNC(=O)c1c(I)c(NC(C)=O)c(I)c(C(=O)O)c1I`: 109% (inactive).
Next, `C[C@H]1[C@H](OC(=O)CCC(=O)O)O[C@@H]2O[C@]3(C)CC[C@H]4[C@H](C)CC[C@@H]1[C@@]24OO3`: 25.5% (inactive); `Nc1cc(-c2ccncc2)c[nH]c1=O`: 110% (inactive); `COc1ccc2c(c1)C(CC(=O)NN)CCC2` (stereo not given): 109% (inactive).
Regarding `CCCCc1oc2ccccc2c1C(=O)c1cc(I)c(OCCN(CC)CC)c(I)c1`, the growth was -76.7% (active).
Next, `Clc1ccc2c(c1)C(N1CCNCC1)=Nc1ccccc1O2`: 68.1% (inactive); `COc1ccc(Cc2cnc(N)nc2N)cc1OC`: 105% (inactive).
Next, `COc1ccc(C(=O)CSc2nc(-c3cc(OC)ccc3OC)cc(-c3ccc(OC)cc3)c2C#N)cc1`: 127% (inactive); `Nc1ccc(-c2cccs2)cc1NC(=O)c1ccc(CCCC(=O)Nc2ccc(C3CC3N)cc2)cc1` (stereo not given): 38% (inactive).
To `CCCCCOC(=O)Nc1nc(=O)n(C2O[C@H](C)[C@@H](O)[C@H]2O)cc1F` (stereo not given in full) belongs 102% (inactive); to `C[C@@H](O)[C@H]1C(=O)N2C(C(=O)O)=C(SCCN=CN)C[C@H]12`, 1.59% (active); to `CCCCC(CC)CN=C(N)NC(N)=NCCCCCCN=C(N)NC(N)=NCC(CC)CCCC` (stereo not given), -71.3% (active).
As to `CO[C@H]1CC(O[C@@H]2/C(C)=C/C[C@@H]3C[C@@H](C[C@]4(C=C[C@H](C)[C@@H](C5CCCCC5)O4)O3)OC(=O)[C@@H]3C=C(C)[C@@H](O)[C@H]4OC/C(=C\C=C\[C@@H]2C)[C@]43O)O[C@@H](C)C1O[C@H]1C[C@H](OC)[C@@H](O)[C@H](C)O1` (stereo not given in full), the growth was -86.7% (active).
To `CC1/C=C/C=C/C=C/C=C/C=C/C=C/C=C/C(O[C@@H]2O[C@H](C)[C@H](O)[C@@H](O)[C@@H]2N)CC(O)C(C(=O)O)C(O)CC(=O)CC(O)CC(O)CC(O)CC(=O)CCCC(=O)CC(=O)OC1C(C)CC(C)C(O)CC(=O)c1ccc(N)cc1` (stereo not given in full) belongs -81.8% (active).
In the case of `S=C1N(c2ccccc2)CN(C2CCCCC2)CN1c1ccccc1`, the growth was 105% (inactive).
To `C#C[C@]1(O)CCC2C3CCc4cc(OC5CCCC5)ccc4C3CC[C@@]21C` (stereo not given in full) belongs 49.8% (inactive); to `CC(=O)[C@@]12O[C@](C)(c3ccccc3)O[C@@H]1CC1C3CCC4=CC(=O)CC[C@]4(C)C3CC[C@@]12C` (stereo not given in full), 68.4% (inactive).
Next, `COc1ccc2nc3cc(Cl)ccc3c(Nc3cc(CN4CCCC4)c(O)c(CN4CCCC4)c3)c2n1`: 4.16% (active); `CCc1cc(Cl)c(OC)c(C(=O)NCC2CCCN2CC)c1O` (stereo not given): 104% (inactive); `CCOC(=O)c1sc2ncnc(Nc3ccc(NC(=O)Nc4ccc(Cl)cc4)cc3)c2c1C`: 41.1% (inactive).
To `Cc1cc(C(C#N)c2ccc(Cl)cc2)c(Cl)cc1NC(=O)c1cc(I)cc(I)c1O` (stereo not given) belongs 24.1% (inactive); to `COc1cc2c3c(n([C@@H]4CCOC4)c(=O)c2cc1OC)-c1cc2c(cc1C3=O)OCO2`, 4.11% (active).
Take `C[N+]1(CCCCC[N+]2(C)CCCC2)CCCC1`: the growth is 94.7% (inactive).
To `C=C(NC(=O)C(=C)NC(=O)c1csc(C2=NC3c4csc(n4)C4NC(=O)c5csc(n5)C(C(C)(O)C(C)O)NC(=O)C5CSC(=N5)C(=CC)NC(=O)C(C(C)O)NC(=O)c5csc(n5)C3(CC2)NC(=O)C(C)NC(=O)C(=C)NC(=O)C(C)NC(=O)C(C(C)CC)NC2C=Cc3c(C(C)O)cc(nc3C2O)C(=O)OC4C)n1)C(N)=O` (stereo not given) belongs 66.2% (inactive).
Next, `Nc1nc(Cl)nc2c1ncn2C1O[C@H](CO)[C@@H](O)[C@@H]1F` (stereo not given in full): 3.27% (active).
Next, `CN1CCN(c2cc3c(cc2F)c(=O)c(C(=O)O)cn3-c2ccc(F)cc2)CC1`: 98.5% (inactive); `CCC1NC(=O)c2cc(S(N)(=O)=O)c(Cl)cc2N1` (stereo not given): 114% (inactive); `CC(=O)O[C@@]12CO[C@@H]1C[C@H](O)[C@@]1(C)C(=O)[C@H](O)C3=C(C)[C@@H](OC(=O)[C@H](O)[C@@H](NC(=O)OC(C)(C)C)c4ccccc4)C[C@@](O)([C@@H](OC(=O)c4ccccc4)C12)C3(C)C` (stereo not given in full): 12.1% (inactive).
For `CCCc1nc(C(C)(C)O)c(C(=O)O)n1Cc1ccc(-c2ccccc2-c2nn[nH]n2)cc1`, the growth was 105% (inactive).
Next, `Cc1cc(CC(C)CC(C)(C)C)n(O)c(=O)c1` (stereo not given) (tested in a mixture with another compound): 3.41% (active); `CN1CCN(C2=Nc3ccccc3Oc3ccc(Cl)cc32)CC1`: 105% (inactive).
As to `Cc1nc2n(c(=O)c1CCN1CCC(c3noc4cc(F)ccc34)CC1)CCC[C@@H]2O`, the growth was 105% (inactive).
To `COc1cc2cc(Oc3ccc(NC(=O)c4cccc(C(F)(F)F)c4)cc3)c(C)nc2cc1OC` belongs 28.3% (inactive); to `CCOC(=O)c1sc2ncnc(Nc3ccc4c(cnn4C(=O)Nc4ccccc4)c3)c2c1C`, 49.2% (inactive).
